{
  "source": "PubChem BioAssay",
  "note": "Activity calls are given as the source filed them.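 The calls were made as follows, unless noted: active = mean inhibition over 43.08%, the solvent-only control mean plus 3 SD; inactive = the rest.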",
  "data": [
    {"target": "Nuclear receptor coactivator 3 (Homo sapiens) (UniProt Q9Y6Q9)", "sequence (Q9Y6Q9 whole entry, looked up, the tested form may be a part)": "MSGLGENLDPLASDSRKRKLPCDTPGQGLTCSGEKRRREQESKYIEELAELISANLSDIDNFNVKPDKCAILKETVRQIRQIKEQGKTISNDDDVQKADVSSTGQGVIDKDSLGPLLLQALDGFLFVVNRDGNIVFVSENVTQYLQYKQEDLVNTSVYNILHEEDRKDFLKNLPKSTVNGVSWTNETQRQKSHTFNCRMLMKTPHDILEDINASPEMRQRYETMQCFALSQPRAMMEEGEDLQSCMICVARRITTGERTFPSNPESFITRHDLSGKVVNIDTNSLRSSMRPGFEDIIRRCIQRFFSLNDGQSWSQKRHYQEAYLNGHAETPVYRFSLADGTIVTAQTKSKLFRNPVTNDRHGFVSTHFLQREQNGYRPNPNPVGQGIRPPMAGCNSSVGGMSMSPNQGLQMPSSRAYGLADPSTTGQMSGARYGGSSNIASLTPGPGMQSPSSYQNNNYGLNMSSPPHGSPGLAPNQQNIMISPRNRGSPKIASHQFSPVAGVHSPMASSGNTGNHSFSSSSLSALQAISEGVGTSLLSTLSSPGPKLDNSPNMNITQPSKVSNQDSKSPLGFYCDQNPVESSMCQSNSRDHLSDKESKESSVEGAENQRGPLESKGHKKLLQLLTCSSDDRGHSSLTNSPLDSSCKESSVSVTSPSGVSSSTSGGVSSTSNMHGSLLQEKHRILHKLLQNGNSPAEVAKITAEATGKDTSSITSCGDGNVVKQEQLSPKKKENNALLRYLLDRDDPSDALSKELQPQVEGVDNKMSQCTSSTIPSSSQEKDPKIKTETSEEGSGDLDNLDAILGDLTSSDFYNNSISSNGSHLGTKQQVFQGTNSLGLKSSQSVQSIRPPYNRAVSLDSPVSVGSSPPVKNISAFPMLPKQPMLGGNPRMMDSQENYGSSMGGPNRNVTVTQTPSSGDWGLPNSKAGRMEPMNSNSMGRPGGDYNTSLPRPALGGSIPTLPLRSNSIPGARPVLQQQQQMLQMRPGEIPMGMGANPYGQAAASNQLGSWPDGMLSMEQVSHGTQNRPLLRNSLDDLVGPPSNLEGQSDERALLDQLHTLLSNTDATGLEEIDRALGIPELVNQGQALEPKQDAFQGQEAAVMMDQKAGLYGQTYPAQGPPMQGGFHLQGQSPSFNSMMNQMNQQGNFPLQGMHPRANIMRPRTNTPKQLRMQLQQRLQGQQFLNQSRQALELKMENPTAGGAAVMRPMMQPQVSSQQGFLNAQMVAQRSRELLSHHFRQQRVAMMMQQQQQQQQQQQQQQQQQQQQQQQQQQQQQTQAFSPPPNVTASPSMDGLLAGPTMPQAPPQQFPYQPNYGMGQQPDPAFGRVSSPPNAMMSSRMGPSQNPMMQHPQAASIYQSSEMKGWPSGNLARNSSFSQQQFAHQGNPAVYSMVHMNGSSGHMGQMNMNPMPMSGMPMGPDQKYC", "assay": "NCOA3 GAL4-fusion reporter inhibition – cell-based, luminescence, quadruplicate, confirmation (AID 588792);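 also: 0% = DMSO treated cells and 100% = gossypol at 36 µM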", "settings": "HEK293 GAL4-SRC3 luciferase reporter, at 3.6 µM, active compounds read high", "values": [
      {"smiles": "COc1ccc(N(C(=O)CCl)C(C(=O)NC2CCCCC2)c2cccnc2)cc1", "note": "(stereo not drawn)", "inhibition": "75.7% (active)"},
      {"smiles": "O=S(=O)(Nc1cc(Sc2ncn[nH]2)c(O)c2ccccc12)c1ccccc1", "inhibition": "12.9% (inactive)"},
      {"smiles": "COCC(C)n1c(C)cc(C(=O)COC(=O)c2cccn2C)c1C", "note": "(stereo not drawn)", "inhibition": "9.47% (inactive)"},
      {"smiles": "Brc1ccc2ncnc(Nc3ccc(N4CCOCC4)cc3)c2c1", "inhibition": "57.9% (active)"},
      {"smiles": "CC1CCN(C2=NC(=O)/C(=C/c3ccccc3F)S2)CC1", "inhibition": "38.5% (inactive)"},
      {"smiles": "CC(=C/c1ccccc1)/C=N/n1c(-c2ccncc2)n[nH]c1=S", "inhibition": "71.2% (active)"},
      {"smiles": "COCCn1c(C)cc(C2=NNC(=NC3CC3)SC2)c1C", "inhibition": "91.2% (active)"},
      {"smiles": "CC(=O)/C(N=Nc1ccc2c(c1)OCCO2)=C(\\C)O", "inhibition": "45.3% (active)"},
      {"smiles": "c1ccc(CCc2nn3c(-c4ccncc4)nnc3s2)cc1", "inhibition": "68.4% (active)"},
      {"smiles": "COCCn1c(C)cc(C(=O)COc2ccc(C)nc2[N+](=O)[O-])c1C", "inhibition": "24.8% (inactive)"},
      {"smiles": "COc1ccc(-c2cc(=O)oc3c(C)c(O)ccc23)cc1", "inhibition": "49.4% (active)"},
      {"smiles": "N#CC(C#N)c1ccnc2ccccc12", "inhibition": "66.9% (active)"},
      {"smiles": "Nc1ncnc(N2CCc3ccccc32)c1[N+](=O)[O-]", "inhibition": "85.4% (active)"},
      {"smiles": "CN1CCN(c2ccc(NC(=O)N3CCc4ccccc43)cc2)CC1", "inhibition": "32.5% (inactive)"},
      {"smiles": "CS(=O)(=O)N(CCC#N)Cc1ccc(/C=C2\\C(=O)Nc3ccccc32)o1", "inhibition": "55.2% (active)"},
      {"smiles": "O=C(NC1CCCCC1)C(c1cccnc1)N(C(=O)CCl)c1ccc(F)cc1", "note": "(stereo not drawn)", "inhibition": "78.3% (active)"},
      {"smiles": "C=C1C(=O)O[C@H]2C[C@H]1[C@@H](OC(C)=O)C/C(C)=C/CC/C(C)=C\\CC[C@]2(C)O", "inhibition": "43.6% (active)"},
      {"smiles": "Cc1cc(N2CCOCC2)c2c(N)c(Br)cc(C)c2n1", "inhibition": "71.8% (active)"},
      {"smiles": "Nc1ncccc1C(=O)OCC(=O)N1CCN(S(=O)(=O)c2ccc(Cl)cc2)CC1", "inhibition": "32.3% (inactive)"},
      {"smiles": "Cc1nc(SCC(=O)Nc2nc3ccccc3s2)c(C#N)c(C)c1C", "inhibition": "92.7% (active)"},
      {"smiles": "CC(C)(CO)CNc1ccn2nccc2n1", "inhibition": "49.3% (active)"},
      {"smiles": "CCN(CC)c1ccc(/C=N/Nc2nc(C)cc(=O)[nH]2)c(O)c1", "inhibition": "87.7% (active)"},
      {"smiles": "CCOc1cc(/C=C2\\COc3ccccc3C2=O)cc(Br)c1OCC(=O)N(C)C", "inhibition": "61.1% (active)"},
      {"smiles": "CCOc1ccc(Nc2ncnc3ccc([N+](=O)[O-])cc23)cc1", "inhibition": "70% (active)"},
      {"smiles": "Nc1ccc(-c2nc3c(Cl)cc(N)cc3[nH]2)cc1", "inhibition": "18.7% (inactive)"},
      {"smiles": "Cn1nc(C(F)(F)F)c(C#N)c1N1CCN(c2ccccc2)CC1", "inhibition": "56.3% (active)"},
      {"smiles": "CC1=C(C(=O)OCc2ccc3c(c2)OCO3)C(c2ccc(O)c([N+](=O)[O-])c2)NC(=O)N1", "note": "(stereo not drawn)", "inhibition": "60% (active)"},
      {"smiles": "Cc1ccc(-n2c(C)c([N+](=O)[O-])c3ccc(O)c(CN(C)C)c32)cc1", "inhibition": "76.7% (active)"},
      {"smiles": "COc1ccc(-n2c(C)c([N+](=O)[O-])c3ccc(O)c(CN4CCCCC4)c32)cc1", "inhibition": "47.4% (active)"},
      {"smiles": "CCN(CC)Cc1c(O)ccc2c([N+](=O)[O-])c(C)n(-c3ccc(OC)cc3)c12", "inhibition": "69% (active)"},
      {"smiles": "Cc1cc(C(=O)CN2C(=O)c3ccccc3S2(=O)=O)c(C)n1C(C)C", "inhibition": "31.4% (inactive)"},
      {"smiles": "NNC(=O)c1cc2ccccc2cc1O", "inhibition": "67.7% (active)"},
      {"smiles": "CC(C)(C)OC(=O)NCCCCCNC(=O)c1nc[nH]c1C(=O)NCCCCCNC(=O)OC(C)(C)C", "inhibition": "5.02% (inactive)"},
      {"smiles": "Cc1cc(Sc2nnc(/N=C/N(C)C)s2)c2ccccc2n1", "inhibition": "9.12% (inactive)"},
      {"smiles": "COc1cccc(NC(=O)Nc2nc(-c3ccc(OC)c(OC)c3)cs2)c1", "inhibition": "81.3% (active)"},
      {"smiles": "CCCN(CC(=O)Nc1ccccc1C)C(=O)CCl", "inhibition": "74.9% (active)"},
      {"smiles": "CC(=O)c1sc(NC(=O)C2(F)C(F)(F)C(F)(F)C(F)(F)C(F)(F)C2(F)F)nc1C", "inhibition": "66.5% (active)"},
      {"smiles": "c1ccc(CNc2ncnc3ccccc23)cc1", "inhibition": "47% (active)"},
      {"smiles": "Cc1ccc(Sc2c(C=O)c3ccccc3n2C)cc1", "inhibition": "63.2% (active)"}
    ]},
    {"test_system": "transactivating tegument protein VP16 (Human herpesvirus 1), Gal4-VP16 luciferase reporter", "assay": "repression of VP16-driven luciferase reporter – cell-based, luminescence, high throughput, counter-screen for SRC3 inhibitor project (AID 588794; in the data active = inhibition above about 30%)", "settings": "mammalian cells, at 3.6 µM, active compounds read high", "values": [
      {"smiles": "COc1ccc(N(C(=O)CCl)C(C(=O)NC2CCCCC2)c2cccnc2)cc1", "note": "(stereo not drawn)", "inhibition": "56.5% (active)"},
      {"smiles": "O=S(=O)(Nc1cc(Sc2ncn[nH]2)c(O)c2ccccc12)c1ccccc1", "inhibition": "13.9% (inactive)"},
      {"smiles": "COCC(C)n1c(C)cc(C(=O)COC(=O)c2cccn2C)c1C", "note": "(stereo not drawn)", "inhibition": "-13.8% (inactive)"},
      {"smiles": "Brc1ccc2ncnc(Nc3ccc(N4CCOCC4)cc3)c2c1", "inhibition": "31.9% (active)"},
      {"smiles": "CC1CCN(C2=NC(=O)/C(=C/c3ccccc3F)S2)CC1", "inhibition": "-5.24% (inactive)"},
      {"smiles": "CC(=C/c1ccccc1)/C=N/n1c(-c2ccncc2)n[nH]c1=S", "inhibition": "45.2% (active)"},
      {"smiles": "COCCn1c(C)cc(C2=NNC(=NC3CC3)SC2)c1C", "inhibition": "87.2% (active)"},
      {"smiles": "CC(=O)/C(N=Nc1ccc2c(c1)OCCO2)=C(\\C)O", "inhibition": "-50.6% (inactive)"},
      {"smiles": "c1ccc(CCc2nn3c(-c4ccncc4)nnc3s2)cc1", "inhibition": "47.2% (active)"},
      {"smiles": "COCCn1c(C)cc(C(=O)COc2ccc(C)nc2[N+](=O)[O-])c1C", "inhibition": "1.88% (inactive)"},
      {"smiles": "COc1ccc(-c2cc(=O)oc3c(C)c(O)ccc23)cc1", "inhibition": "39.7% (active)"},
      {"smiles": "N#CC(C#N)c1ccnc2ccccc12", "inhibition": "40.6% (active)"},
      {"smiles": "Nc1ncnc(N2CCc3ccccc32)c1[N+](=O)[O-]", "inhibition": "61.3% (active)"},
      {"smiles": "CN1CCN(c2ccc(NC(=O)N3CCc4ccccc43)cc2)CC1", "inhibition": "13.4% (inactive)"},
      {"smiles": "CS(=O)(=O)N(CCC#N)Cc1ccc(/C=C2\\C(=O)Nc3ccccc32)o1", "inhibition": "37.4% (active)"},
      {"smiles": "O=C(NC1CCCCC1)C(c1cccnc1)N(C(=O)CCl)c1ccc(F)cc1", "note": "(stereo not drawn)", "inhibition": "65.9% (active)"},
      {"smiles": "C=C1C(=O)O[C@H]2C[C@H]1[C@@H](OC(C)=O)C/C(C)=C/CC/C(C)=C\\CC[C@]2(C)O", "inhibition": "57.6% (active)"},
      {"smiles": "Cc1cc(N2CCOCC2)c2c(N)c(Br)cc(C)c2n1", "inhibition": "59% (active)"},
      {"smiles": "Nc1ncccc1C(=O)OCC(=O)N1CCN(S(=O)(=O)c2ccc(Cl)cc2)CC1", "inhibition": "22.3% (inactive)"},
      {"smiles": "Cc1nc(SCC(=O)Nc2nc3ccccc3s2)c(C#N)c(C)c1C", "inhibition": "88.5% (active)"},
      {"smiles": "CC(C)(CO)CNc1ccn2nccc2n1", "inhibition": "35.4% (active)"},
      {"smiles": "CCN(CC)c1ccc(/C=N/Nc2nc(C)cc(=O)[nH]2)c(O)c1", "inhibition": "78.7% (active)"},
      {"smiles": "CCOc1cc(/C=C2\\COc3ccccc3C2=O)cc(Br)c1OCC(=O)N(C)C", "inhibition": "35.8% (active)"},
      {"smiles": "CCOc1ccc(Nc2ncnc3ccc([N+](=O)[O-])cc23)cc1", "inhibition": "43.6% (active)"},
      {"smiles": "Nc1ccc(-c2nc3c(Cl)cc(N)cc3[nH]2)cc1", "inhibition": "-18.4% (inactive)"},
      {"smiles": "Cn1nc(C(F)(F)F)c(C#N)c1N1CCN(c2ccccc2)CC1", "inhibition": "31.5% (active)"},
      {"smiles": "CC1=C(C(=O)OCc2ccc3c(c2)OCO3)C(c2ccc(O)c([N+](=O)[O-])c2)NC(=O)N1", "note": "(stereo not drawn)", "inhibition": "37.2% (active)"},
      {"smiles": "Cc1ccc(-n2c(C)c([N+](=O)[O-])c3ccc(O)c(CN(C)C)c32)cc1", "inhibition": "51.9% (active)"},
      {"smiles": "COc1ccc(-n2c(C)c([N+](=O)[O-])c3ccc(O)c(CN4CCCCC4)c32)cc1", "inhibition": "30.5% (active)"},
      {"smiles": "CCN(CC)Cc1c(O)ccc2c([N+](=O)[O-])c(C)n(-c3ccc(OC)cc3)c12", "inhibition": "50.9% (active)"},
      {"smiles": "Cc1cc(C(=O)CN2C(=O)c3ccccc3S2(=O)=O)c(C)n1C(C)C", "inhibition": "24.3% (inactive)"},
      {"smiles": "NNC(=O)c1cc2ccccc2cc1O", "inhibition": "12.8% (inactive)"},
      {"smiles": "CC(C)(C)OC(=O)NCCCCCNC(=O)c1nc[nH]c1C(=O)NCCCCCNC(=O)OC(C)(C)C", "inhibition": "13.7% (inactive)"},
      {"smiles": "Cc1cc(Sc2nnc(/N=C/N(C)C)s2)c2ccccc2n1", "inhibition": "40.5% (active)"},
      {"smiles": "COc1cccc(NC(=O)Nc2nc(-c3ccc(OC)c(OC)c3)cs2)c1", "inhibition": "73.5% (active)"},
      {"smiles": "CCCN(CC(=O)Nc1ccccc1C)C(=O)CCl", "inhibition": "48.1% (active)"},
      {"smiles": "CC(=O)c1sc(NC(=O)C2(F)C(F)(F)C(F)(F)C(F)(F)C(F)(F)C2(F)F)nc1C", "inhibition": "79% (active)"},
      {"smiles": "c1ccc(CNc2ncnc3ccccc23)cc1", "inhibition": "44.9% (active)"},
      {"smiles": "Cc1ccc(Sc2c(C=O)c3ccccc3n2C)cc1", "inhibition": "42.4% (active)"}
    ]}
  ]
}
